{"source": "the supplement of paper PMC6555819"}
{"tested_on": "LXRa homodimer (NR concentration 270 nM)", "experiment": "PBM binding z-score (relative to random genomic background probes); higher = stronger binding; sequences stand for … in GC…GCGATTGACAGCGTAGAATGAAGG", "procedure,_shortened": "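Binding buffer was PBS pH 7.4 with 2% milk, 0.02% Triton X-100, 1 mM DTT, 0.2 mg/mL BSA and 0.4 mg/ml salmon testes DNA. In it, ligand-free nuclear receptor dimers were incubated 1 h on custom Agilent 4×180K protein-binding microarrays carrying double-stranded probes. Antibodies against each partner (one per run) detected binding, and z-scores were calculated against random background probes after regression normalization of scanned fluorescence.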"}
{"sequence": "TTACCAAGGTGAAAGTCGTTGATCCCTCTGTAGA", "PBM binding z-score": -0.418}
{"sequence": "GTACGAAGGTGAATAGGTCGTTGATGAGTAGGCG", "PBM binding z-score": -0.364}
{"sequence": "TGTTGTAGATCAACAGGAGGTTAAGAAAGATCGA", "PBM binding z-score": 0.018}
{"sequence": "TCATATAGGTAAATGCTAGGTGAGAGTCCGATCT", "PBM binding z-score": -0.251}
{"sequence": "GATACAGTGTCAGCTAGAGGCCAGAGTATGGAAA", "PBM binding z-score": -0.437}
{"sequence": "CCTACTGGGACACGAAAGGTCATTGATTCAGTGA", "PBM binding z-score": 5.13}
{"sequence": "TCTCGGAGGACACGAGAGGTCAGAGCTCGACATC", "PBM binding z-score": 2.61}
{"sequence": "CGTCGAAGGTCAAAGGTCAGTGAAGAGATGACGG", "PBM binding z-score": 3.31}
{"sequence": "TCTACAGGGTCAAAGGCCAGAGTACGAATGTCGA", "PBM binding z-score": 0.313}
{"sequence": "TCTAGCAGGCCAGAGGATCACTCAAGAGGTACGG", "PBM binding z-score": -0.763}
{"sequence": "CCTACTGGGCCAAAGGTTATTGATTCCAATGCTC", "PBM binding z-score": 0.345}
{"sequence": "CGTCCAAGGTCAATGGTAGGTCAGTGAAAGCATT", "PBM binding z-score": 2.66}
{"sequence": "TCTCGGAGGAGACGAAAGGTCAGAGCTCGACATC", "PBM binding z-score": 1.15}
{"sequence": "TGAATGAGTTTATAAGATCAGGGAACGTTGCAAA", "PBM binding z-score": -0.288}
{"sequence": "ATCTCTAGGTAAAGATAGTTCGGTGAATGCAAAT", "PBM binding z-score": 0.268}
{"sequence": "AGAACGAGGGCACGCTGAGTTGAAAGCAGAGTAG", "PBM binding z-score": -0.955}
{"sequence": "TGAATGAGGTTATACGATCAGGGAACGTTGCAAA", "PBM binding z-score": -0.238}
{"sequence": "TGAATGAGATTAAAGATCAGGGAACGTGGCGTCG", "PBM binding z-score": -0.329}
{"sequence": "GATACAGGGTCACCTAGAGGCCAGAGTATGGAAA", "PBM binding z-score": -0.102}
{"sequence": "CTGGAAAGGTCGTGCTCAGGTGAGTATACCAAAC", "PBM binding z-score": -0.219}
{"sequence": "TTACCAAGGTGTAAGGTCGTTGATGCACGCCTTG", "PBM binding z-score": -0.156}
{"sequence": "CGTCAAAGTTCAACTAAGGTACCGTAAAGCACGC", "PBM binding z-score": 4.3}
